Results reported in PubChem BioAssay (Tox21).
Results filed as inconclusive are left out. Activity calls are given as the source filed them. Unless noted, calls come from the whole dose curve; as a rule, active = well fitted curve in the direction sought with a large enough effect in the repeat runs; inconclusive = weak or mixed curves; inactive = no such curve, though single readings can be large; an effect the other way counts as inactive or inconclusive.

Assays:
[1] = qHTS assay to identify small molecule agonists of H2AX (AID 1224845; active = well fitted activation curve with a large enough effect in the signal ratio in the repeat runs, not every such curve was filed as active; the % refers to the signal ratio)
In short: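 Wild-type CHO-K1 cells, plated overnight, exposed 3hr at 37C to 15 concentrations (0.76% DMSO final). Lysed, then HTRF anti-pH2AX (S139) cryptate and anti-H2AX-d2 antibodies, 24 hr room temperature; 665/620 nm emission read.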

[2] = qHTS assay to identify small molecule agonists of H2AX - cell viability counter screen (AID 1224847; calls by dose curve; note: nearly all actives have a fitted effect of over 30% in size; note: potency is the fitted concentration of half-maximal effect; for activity change, negative = cytotoxicity: top concentration of the series differs between compounds)
In short: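 Viability of CHO-K1 (wild type) cells after 3 hr compound exposure was measured by CellTiter-Glo luminescence.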

[3] = qHTS assay to identify small molecule antagonists of the estrogen related receptor (ERR) signaling pathway from Tox21 library (AID 1224848); note: nearly all actives have a fitted effect of over 50% in size
In short: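 ERR reporter cell line (from NTP) seeded 2,000 cells/well, rested 6 h at 37 C/5% CO2, then pin-dosed with compounds in DMSO. After 18 h at 37 C, ONE-Glo added; luminescence read after 30 min at room temperature.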

[4] = qHTS RealTime-Glo MT Cell Viability Assay in HepG2 cells - 24 hour (AID 1224867); note: nearly all actives have a fitted effect of over 50% in size
In short: (§1)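 Viability was tracked continuously by NanoLuc luminescence from prosubstrate reduced by living HepG2 cells, at successive time points over 40 h of compound exposure. Cells with reagent were preincubated 5 h at 37 °C before compound addition.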

[5] = qHTS RealTime-Glo MT Cell Viability Assay in HEK293 cells - 32 hour (AID 1224868); note: nearly all actives have a fitted effect of over 50% in size; note: potency is the fitted concentration of half-maximal effect; for activity change, negative = cytotoxic: top concentration of the series differs between compounds
In short: (§2)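 Viability tracked continuously by luminescence as live cells reduce a prosubstrate for NanoLuc; HEK293 cells preincubated 5 h, compound-treated at 37 C, and read at 0, 8, 16, 24, 32 and 40 h.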

[6] = A CellTox Green Cytotoxicity Assay to monitor cytotoxicity in HEK293 cells - 0 hour (AID 1224869); note: nearly all actives have a fitted effect of over 50% in size
In short: (§3)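 Fluorescence intensity, read at 0, 8, 16, 24, 32 and 40 h of compound treatment, reflected dye binding to DNA of dead HEK293 cells; compounds (23 nL, DMSO) were added 5 h after plating cells with reagent.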

[7] = qHTS RealTime-Glo MT Cell Viability Assay in HepG2 cells - 40 hour (AID 1224870); note: nearly all actives have a fitted effect of over 50% in size
In short: (§4)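 HepG2 cells (600/well) mixed with RealTime-Glo MT reagent, settled 5 h at 37 C/5% CO2 before compound addition. Nonlytic NanoLuc luminescence from viable-cell prosubstrate reduction read repeatedly during 40 h treatment at 37 C.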

[8] = A CellTox Green Cytotoxicity Assay to monitor cytotoxicity in HEK293 cells - 40 hour (AID 1224871); note: nearly all actives have a fitted effect of over 45% in size
In short: as §3

[9] = qHTS RealTime-Glo MT Cell Viability Assay in HEK293 cells - 40 hour (AID 1224874); conditions: RealTime-Glo luminescence; max response: stronger effect = lower value; note: nearly all actives have a fitted effect of over 50% in size; note: potency is the fitted concentration of half-maximal effect
In short: (§5)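 Viable HEK293 cells reduce a cell-permeant prosubstrate; the product diffuses out and is consumed by NanoLuc in the medium to give light. Compounds went in after a 5 h incubation and plates were read over the treatment course.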

[10] = A CellTox Green Cytotoxicity Assay to monitor cytotoxicity in HEK293 cells - 24 hour (AID 1224875); note: nearly all actives have a fitted effect of over 45% in size
In short: as §3

[11] = A CellTox Green Cytotoxicity Assay to monitor cytotoxicity in HepG2 cells - 16 hour (AID 1224876); note: nearly all actives have a fitted effect of over 45% in size
In short: (§6)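 Using 1536-well format, dye-containing HepG2 suspension was seeded, allowed 5 h at 37 C/5% CO2, dosed by pintool with compounds, positive and negative controls, and imaged for fluorescence across 40 h.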

[12] = qHTS RealTime-Glo MT Cell Viability Assay in HepG2 cells - 32 hour (AID 1224877); note: nearly all actives have a fitted effect of over 55% in size
In short: as §1

[13] = A CellTox Green Cytotoxicity Assay to monitor cytotoxicity in HepG2 cells - 24 hour (AID 1224878); note: nearly all actives have a fitted effect of over 45% in size
In short: as §6

[14] = A CellTox Green Cytotoxicity Assay to monitor cytotoxicity in HepG2 cells - 40 hour (AID 1224879); note: nearly all actives have a fitted effect of over 40% in size
In short: as §6

[15] = qHTS RealTime-Glo MT Cell Viability Assay in HEK293 cells - 0 hour (AID 1224880)
In short: as §5

[16] = qHTS assay to identify small molecule agonists of the estrogen related receptor (ERR) signaling pathway from Tox21 library (AID 1224849; calls by dose curve; note: nearly all actives have a fitted effect of over 15% in size); conditions: ERR reporter cell line, ONE-Glo luciferase, 18 h; at 92.4 µM (top of the series) unless noted
In short: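 Screening used an NTP-provided ERR luciferase cell line. Compounds in DMSO were added 6 h after seeding and left 18 h at 37 C before a 30 min ONE-Glo step and luminescence reading.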

[17] = qHTS RealTime-Glo MT Cell Viability Assay in HEK293 cells - 16 hour (AID 1224872)
In short: as §2

[18] = qHTS RealTime-Glo MT Cell Viability Assay in HepG2 cells - 8 hour (AID 1224873); note: nearly all actives have a fitted effect of over 55% in size
In short: as §4

[19] = qHTS assay to identify small molecule agonists of the hypoxia (HIF-1) signaling pathway (AID 1224846; active = well fitted activation curve with a large enough effect in the signal ratio in the repeat runs, not every such curve was filed as active; the % refers to the signal ratio)
In short: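 A low-serum medium (0.5% dialyzed FBS) holding 2,000 HRE-bla ME-180 cells per well is preincubated for 5 hrs, dosed with compounds by pintool, and kept a further 17 hrs at 37C, 5% CO2 before CCF4-AM FRET detection of beta-lactamase.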
% is set by controls: 0 for no effect and ±100 for the full control effect.

COc1cc(NS(=O)(=O)c2ccc(N)cc2)nc(OC)n1
inactive: outcome [1] | Potency [2] | Potency [3] | outcome [4] | Potency [5] | outcome [6] | outcome [7] | Potency [8] | max response [9] 5.69% | outcome [10] | outcome [11] | outcome [12] | outcome [13] | Potency [14] | Potency [15]

CCCCOCCOC(=O)COc1nc(Cl)c(Cl)cc1Cl
inactive: outcome [1] | Potency [2] | Potency [3] | activity change, positive = activation [16] 0.145% | outcome [4] | Potency [5] | outcome [6] | outcome [7] | Potency [8] | Potency [17] | max response [9] 7.86% | outcome [10] | outcome [11] | outcome [12] | outcome [13] | Potency [14] | Potency [15]

CCCCCCOc1ccccc1C(N)=O
inactive: outcome [1] | Potency [2] | outcome [4] | outcome [6] | outcome [7] | Potency [8] | outcome [18] | outcome [10] | outcome [11] | outcome [12] | outcome [13] | Potency [15]
active: Potency [5] 16.9 µM | Potency [9] 10.7 µM

BrCc1cccc(Oc2ccccc2)c1
inactive: outcome [1] | outcome [19] | Potency [3] | activity change, positive = activation [16] 0.526% | outcome [4] | Potency [5] | outcome [6] | outcome [7] | Potency [8] | Potency [17] | outcome [18] | max response [9] -9.91% | outcome [10] | outcome [11] | outcome [12]

COc1ccc2c(c1)C(=O)N(CCc1ccc(S(=O)(=O)NC(=O)NC3CCCCC3)cc1)C(=O)C2(C)C
inactive: outcome [1] | outcome [19] | Potency [2] | outcome [4] | Potency [5] | outcome [6] | outcome [7] | Potency [8] | Potency [17] | outcome [18] | max response [9] -9.27% | outcome [11] | outcome [12] | outcome [13] | Potency [14]

CC(C)CCCC(C)(C)O
inactive: outcome [1] | outcome [19] | Potency [2] | outcome [4] | Potency [5] | outcome [6] | outcome [7] | Potency [8] | Potency [17] | outcome [18] | max response [9] -4.36% | outcome [10] | outcome [11] | outcome [12] | outcome [13] | Potency [14] | Potency [15]

CC(N)C(=O)OC(C)(C)Cc1ccc(Cl)cc1 (configuration not stated)
inactive: outcome [1] | outcome [19] | outcome [4] | Potency [5] | outcome [6] | outcome [7] | Potency [8] | Potency [17] | outcome [18] | max response [9] -11.9% | outcome [10] | outcome [11] | outcome [12] | outcome [13] | Potency [14] | Potency [15]

CCCCCCN
inactive: outcome [1] | Potency [2] | outcome [4] | Potency [5] | outcome [6] | outcome [7] | Potency [8] | Potency [17] | max response [9] 9.84% | outcome [10] | outcome [11] | outcome [12] | outcome [13] | Potency [14] | Potency [15]

CC(=O)Nc1ccc(S(=O)(=O)Nc2ccc([N+](=O)[O-])cc2)cc1
inactive: outcome [1] | outcome [19] | Potency [2] | outcome [4] | Potency [5] | outcome [6] | outcome [7] | Potency [8] | outcome [18] | max response [9] -8.9% | outcome [10] | outcome [11] | outcome [12] | outcome [13] | Potency [14] | Potency [15]

CCCC/C=C/C=C\C=O
inactive: outcome [1] | outcome [19] | outcome [4] | Potency [5] | outcome [6] | outcome [7] | Potency [8] | outcome [18] | max response [9] 0.84% | outcome [10] | outcome [11] | outcome [12] | outcome [13] | Potency [14] | Potency [15]
active: Potency [2] 1.6 µM

N[C@@H](CCC(=O)N[C@@H](CS)C(=O)NCC(=O)O)C(=O)O
inactive: activation (H2AX phosphorylation) [1] -1.53% [at 31.6 µM] | activation [19] -0.104% [at 15.8 µM] | activity change, negative = cytotoxicity [2] 0.69% [at 31.6 µM] | activity change, negative = cytotoxicity [4] 0.707% [at 15.8 µM] | activity change, negative = cytotoxic [5] 7.09% [at 15.8 µM] | cytotoxicity [6] 0.542% [at 15.8 µM] | activity change, negative = cytotoxic [7] -0.349% [at 15.8 µM] | cytotoxicity increase [8] 2.27% [at 15.8 µM] | activity change, negative = cytotoxicity [17] 9.65% [at 15.8 µM] | viability change, negative = cytotoxic [18] -0.362% [at 15.8 µM] | max response [9] 3.69% | cytotoxicity increase [11] -10% [at 15.8 µM] | activity change, negative = cytotoxic [12] 2.09% [at 15.8 µM] | cytotoxicity [13] -12.9% [at 15.8 µM] | cytotoxicity increase [14] -8.24% [at 15.8 µM]

OCCC(F)(F)C(F)(F)C(F)(F)C(F)(F)C(F)(F)C(F)(F)C(F)(F)C(F)(F)F
inactive: outcome [1] | outcome [19] | Potency [2] | Potency [3] | outcome [4] | outcome [6] | outcome [7] | Potency [8] | Potency [17] | outcome [18] | outcome [10] | outcome [11] | outcome [12] | outcome [13] | Potency [14] | Potency [15]
